14 compounds from PubChem BioAssay (NCATS) can be followed below.

Inconclusive results are not listed. Activity calls are given as the source filed them. Unless noted, calls come from the whole dose curve; as a rule, active = well fitted inhibition curve with a large enough effect; inconclusive = small, poorly fitted or top-dose-only effect; inactive = flat fitted curve, though single readings scatter.

The nature of assay [1]: qHTS drug screen for cell cycle checkpoint inhibitors in PARPi-resistant BRCA-mutant ovarian cancer cell lines. (AID 1963452; calls by dose curve). Conditions: PEO1/OlaR viability, CellTiter-Glo luminescence, 96 h, stronger effect = lower value. The essentials:
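PEO1, PEO4 and PEO1/OlaR ovarian cancer cells, 600 per well, exposed 96 h at 37C to a dilution series. Viability read by CellTiter-Glo luminescence, normalized to DMSO and empty wells; activity summarized as Z-AUC.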

Assay [2] can be described thus: qHTS profiling for inhibitors of Plasmodium falciparum proliferation (AID 504749).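 For activity, negative = inhibition: 0% = DMSO vehicle and full inhibition = artemisinin control.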 Note: nearly all actives have a fitted effect of over 60% in size. Note: potency is the fitted concentration of half-maximal effect. Conditions: P. falciparum in erythrocytes, SYBR Green DNA, 72 h. The essentials: (§1)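 SYBR Green fluorescence of parasite DNA, read after lysis and overnight dark incubation, measured growth over 72 h in erythrocyte culture at 0.3% parasitemia and 2.5% hematocrit. Data normalised to DMSO and 0.29 uM artemisinin, with plate-drift correction.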

In another assay the test system is AA1029. Described as above. Conditions: P. falciparum in erythrocytes, SYBR Green DNA, 72 h; series mostly up to 28.7 µM. The essentials:
as §1

The subject of the next assay is AS120. The description is as above. Conditions: P. falciparum in erythrocytes, SYBR Green DNA, 72 h; series mostly up to 28.7 µM. The essentials:
as §1

In another assay the test system is 3D7. The assay is described as above. Conditions: P. falciparum in erythrocytes, SYBR Green DNA, 72 h; series mostly up to 28.7 µM. The essentials:
as §1

Another assay concerns 7G8. The description is as above. Conditions: P. falciparum in erythrocytes, SYBR Green DNA, 72 h; series mostly up to 28.7 µM. The essentials: as §1
A short description of assay [3]: qHTS for identification of novel therapeutic agents for treatment of microphthalmiaassociated transcription factor (MiT) renal cell carcinoma (RCC) (AID 1963991; calls by dose curve; note: potency is the fitted concentration of half-maximal effect). Conditions: CellTiter-Glo, 48 h; for z-score: stronger effect = lower value. The essentials: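 Three TFE3-fusion RCC cell lines (UOK109, UOK124, UOK145), 500 cells/well, were exposed to the 1912-compound MIPE 4.0 library for 48 hours at 37 C. Viability was read by CellTiter-Glo luminescence, normalised to DMSO (100%) and empty wells (0%), with 11-concentration curve fits.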
A general note: In qHTS, concentration-response curves come from the screen itself.

Setting [4] is: measured here: PEO1 parental Z-AUC.
Setting [5] is: at 28.7 µM (top of the series), parasite line A.
[6] abbreviates: at 28.7 µM (top of the series), parasite line B.
Setting [7] is: TFE3-RCC UOK109 viability, measured here: UOK109 Z-AUC.
Setting [8] is: TFE3-RCC viability, measured here: UOK124 Z-AUC.
Where [9] appears, read: TFE3-RCC viability, measured here: UOK145 Z-AUC.

`Clc1ccccc1C(c1ccccc1)(c1ccccc1)n1ccnc1`: the figures for the Z-AUC in assay [1], in assay [1] (setting [4]) and in assay [1] (measured here: PEO4 Z-AUC) were -0.839 (inactive), -1.06 and -0.849, respectively. Further, the Potency was 0.631 µM (active) in assay [2] (parasite line A), 0.708 µM (active) in assay [2] (parasite line B), 0.891 µM (active) in the assay with AA1029 and 0.178 µM (active) in the assay with AS120.

With `CC(C)C(=O)Nc1ccc([N+](=O)[O-])c(C(F)(F)F)c1`, the Z-AUC in assay [1] was -1.15 (inactive); in assay [1] (setting [4]), -0.423; in assay [1] (measured here: PEO4 Z-AUC), 0.418. For the same compound, the figures for the activity, negative = inhibition in assay [2] (setting [5]) and in assay [2] (setting [6]) were 5.81% (inactive) and 10.3% (inactive), respectively. The Potency result in the assay with 3D7, in the assay with AA1029 and in the assay with AS120 was “inactive” each time.

Turning to `O=c1[nH]cc(F)c(=O)[nH]1`, the figures for the Z-AUC in assay [1], in assay [1] (setting [4]) and in assay [1] (measured here: PEO4 Z-AUC) were 0.953 (inactive), 0.582 and 0.136, respectively. In addition, in assay [2] (setting [6]), the activity, negative = inhibition was -26.3% (inactive). Moreover, the Potency with 7G8 was 12.6 µM (active).

As to `Clc1ccc(C(c2ccccc2Cl)C(Cl)Cl)cc1` (stereo not drawn), the activity, negative = inhibition was -12.9% (inactive) in assay [2] (setting [5]) and -9.4% (inactive) in assay [2] (setting [6]). The Potency entry with AA1029 and with AS120 was “inactive” throughout.

On to `CC(C)NCC(O)c1ccc(O)c(O)c1` (stereo not drawn), for which the Z-AUC in assay [1] was 1.31 (inactive); in assay [1] (setting [4]) it was 0.911; in assay [1] (measured here: PEO4 Z-AUC), 0.816. In addition, the figures for the activity, negative = inhibition in assay [2] (setting [5]) and in assay [2] (setting [6]) were -3.62% (inactive) and -0.405% (inactive), respectively. In addition, the Potency entry with 3D7, in the assay with AA1029 and with AS120 was “inactive” in each case.

Turning to `CC(CCc1ccc(O)cc1)NCCc1ccc(O)c(O)c1` (stereo not drawn), the activity, negative = inhibition is 7.14% (inactive) in assay [2] (setting [5]) and -3.6% (inactive) in assay [2] (setting [6]). The Potency entry with 3D7, in the assay with AA1029 and in the assay on AS120 was “inactive” throughout.

`COC(=O)Nc1nc2ccc(C(=O)c3cccs3)cc2[nH]1`: the Potency in assay [3] (TFE3-RCC UOK109 viability, active = Z-AUC below -0.8 in all three lines) is 0.00833 µM (active). For the same compound, the figures for the z-score in assay [3] (setting [7]), in assay [3] (setting [8]) and in assay [3] (setting [9]) were -2.2, -3.02 and -1.81, respectively. Further, the figures for the activity, negative = inhibition in assay [2] (setting [5]) and in assay [2] (setting [6]) were -6.79% (inactive) and 11.2% (inactive), respectively. Also, the Potency entry in the assay on 3D7, in the assay with 7G8, in the assay with AA1029 and in the assay on AS120 was “inactive” throughout.

Take `CCCCc1oc2ccccc2c1C(=O)c1cc(I)c(OCCN(CC)CC)c(I)c1`: the Z-AUC was -0.673 (inactive) in assay [1], -0.649 in assay [1] (setting [4]) and -0.00161 in assay [1] (measured here: PEO4 Z-AUC). Further, the Potency was 4.47 µM (active) in assay [2] (parasite line A); 2.82 µM (active) in assay [2] (parasite line B); 3.16 µM (active) with 7G8; 6.31 µM (active) with AA1029; 3.55 µM (active) with AS120.

Take `CN1CCC(=C2c3ccccc3CC(=O)c3sccc32)CC1`: the Potency was 5.01 µM (active) in assay [2] (parasite line A) and 11.2 µM (active) in the assay on 7G8.

As for `COc1ccccc1OCCNCC(O)COc1cccc2[nH]c3ccccc3c12` (stereo not drawn), the z-score is 0.499 in assay [3] (setting [7]), 0.302 in assay [3] (setting [8]) and 0.158 in assay [3] (setting [9]). The Potency with 7G8 is 8.91 µM (active); with AA1029, 8.91 µM (active); with AS120, 3.98 µM (active).

Regarding `Cc1cn([C@H]2C=C[C@@H](CO)O2)c(=O)[nH]c1=O`, the z-score in assay [3] (setting [7]) is 0.266; in assay [3] (setting [8]), 0.139; in assay [3] (setting [9]) it was 0.201. For the same compound, the results for the activity, negative = inhibition in assay [2] (setting [5]) and in assay [2] (setting [6]) were 2.38% (inactive) and -3.42% (inactive), respectively. The Potency entry in the assay with 3D7, in the assay on 7G8, with AA1029 and with AS120 was “inactive” throughout.

With `Clc1ccc2c(c1)C(N1CCNCC1)=Nc1ccccc1O2`, the z-score in assay [3] (setting [7]) came out at 0.826; in assay [3] (setting [8]), 0.445; in assay [3] (setting [9]), 0.654. For the same compound, in assay [2] (setting [5]), the activity, negative = inhibition was -18.9% (inactive). Further, in the assay with 3D7, the Potency entry is “inactive”.

In the case of `CC1(CN2CCC(n3c(=O)[nH]c4ccccc43)CC2)OCc2ccccc2-n2cccc21` (stereo not drawn), the results for the Z-AUC in assay [1], in assay [1] (setting [4]) and in assay [1] (measured here: PEO4 Z-AUC) were 1.14 (inactive), 0.846 and 0.865, respectively. Moreover, the Potency in the assay with 7G8 was 3.16 µM (active); with AS120, 10 µM (active).

Take `Nc1nc2c(ncn2COC(CO)CO)c(=O)[nH]1`: the activity, negative = inhibition is -0.332% (inactive) in assay [2] (at 12.8 µM (top of the series), parasite line A) and 8.95% (inactive) in assay [2] (at 12.8 µM (top of the series), parasite line B). Also, the Potency entry with 3D7, in the assay with 7G8, in the assay with AA1029 and in the assay with AS120 was “inactive” in each case.
